Screening results as filed in PubChem BioAssay.
PNC assembly inh = High Content Assay for Compounds that inhibit the Assembly of the Perinucleolar Compartment | activity change (PNC), negative = inhibition, % at 10 µM | PC3M PTB-GFP, PNC prevalence imaging, 16 h; active compounds read low | 3.1% of 140,000 active | AID 2417, 2010;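 active = readout at or below -70, meaning at least 70% loss of cells showing the perinucleolar compartment, a nuclear body marking cancer cells; inconclusive = readout between -30 and a set limit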;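 note: plate controls were DMSO wells for no effect and camptothecin positive control wells for full effect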
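Compounds are pinned in duplicate onto adhered PC3M cells stably expressing GFP-tagged PTB and incubated 16 h at 37 C. Cells are then fixed, nuclei stained with Hoechst, and PNC-positive cells counted.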
Tau fibril ThT = qHTS for Inhibitors of Tau Fibril Formation, Thioflavin T Binding; recombinant tau K18 P301L, heparin-induced fibrillization, ThT fluorescence; Potency, µM (doses to about 57.4 µM), for inactives: at the top dose activity, negative = inhibition, actives largely listed as inhibitors; 2.1% of 270,000 active; note: potency is the fitted concentration of half-maximal effect; nearly all actives have a fitted effect of over 55% in size
Target sequence (P10636 561-689 P618L limits assumed): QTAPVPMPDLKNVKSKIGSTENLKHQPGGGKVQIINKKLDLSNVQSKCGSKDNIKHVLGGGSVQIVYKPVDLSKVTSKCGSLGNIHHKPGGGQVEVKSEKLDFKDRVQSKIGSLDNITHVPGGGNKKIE
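Recombinant human tau K18 fragment […] carrying P301L, 15 uM unlabeled plus 0.24 uM Alexa 594-labeled, was fibrillized with 20 uM heparin in 100 mM sodium acetate pH 7 for 6 hr at 37 C; 30 uM ThT fluorescence read after 1 hr.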
NPSR antagonist = qHTS Assay for Antagonists of the Neuropeptide S Receptor: cAMP Signal Transduction | Q6W5P4 | CHO-NPSR cells, cAMP TR-FRET, antagonist mode | Potency, µM (top dose mostly 38.3 µM), for inactives: at the top dose activity change, negative = inhibition, usual class: inhibitors | 1% of 220,000 active | AID 1461, 2008; note: potency is the fitted concentration of half-maximal effect; nearly all actives have a fitted effect of over 50% in size
Target sequence (Q6W5P4 whole entry, looked up): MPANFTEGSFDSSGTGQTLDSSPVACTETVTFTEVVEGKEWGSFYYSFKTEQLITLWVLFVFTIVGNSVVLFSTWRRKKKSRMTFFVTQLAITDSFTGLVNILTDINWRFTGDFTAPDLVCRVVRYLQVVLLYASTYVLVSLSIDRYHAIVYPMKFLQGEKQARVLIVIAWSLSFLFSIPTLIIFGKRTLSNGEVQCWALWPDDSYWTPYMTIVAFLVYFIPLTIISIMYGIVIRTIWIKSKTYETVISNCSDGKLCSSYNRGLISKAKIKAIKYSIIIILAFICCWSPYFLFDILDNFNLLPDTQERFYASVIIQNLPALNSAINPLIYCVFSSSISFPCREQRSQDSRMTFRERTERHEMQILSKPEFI
KDM4E inh = qHTS Assay for Inhibitors of Human Jumonji Domain Containing 2E (JMJD2E); Lysine-specific demethylase 4E (Homo sapiens), B2RXH2; JMJD2E catalytic domain, FDH-coupled NADH fluorescence (FDH is formaldehyde dehydrogenase); Potency, µM (titrated, usually from 57.1 µM), inactives show at the top dose activity change, negative = inhibition, hits mostly inhibitors; 1.6% of 230,000 active; active = well fitted inhibition curve with a large enough effect, not every such curve was filed as active; inconclusive = small, poorly fitted or top-dose-only effect, or another doubt; inactive = no such curve, though single readings can be large or run the other way;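 note: potency is the fitted concentration of half-maximal effect; 0% = wells with enzyme and -100% = buffer wells without enzyme; nearly all actives have a fitted effect of over 50% in size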
Tau fibril FP = qHTS for Inhibitors of Tau Fibril Formation, Fluorescence Polarization. Microtubule-associated protein tau (Homo sapiens), P10636. K18 P301L tau heparin fibrillization, Alexa594 FP, 6 h. Potency, µM (highest dose often 57.7 µM), without a hit: at the highest dose activity, negative = inhibition, usual class: inhibitors. 0.39% of 280,000 active. AID 1468, 2008; note: potency is the fitted concentration of half-maximal effect; nearly all actives have a fitted effect of over 55% in size
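FP of Alexa 594-tau after heparin (20 uM) induction. Substrate: human K18 P301L, 15 uM unlabeled, 0.24 uM labeled. Buffer 100 mM sodium acetate pH 7. 6 hr, 37 C.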
Tau fluor counter = Counterscreen qHTS for Inhibitors of Tau Fibril Formation, Fluorescence Polarization | tau K18 P301L (four-repeat tau fragment) Alexa594 fluorescence, heparin fibrillization | Potency, µM (titrated, usually from 57.7 µM), without a hit: top-dose activity change, negative = decrease | 0.93% of 280,000 active; note: potency is the fitted concentration of half-maximal effect; nearly all actives have a fitted effect of over 55% in size
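Human K18 P301L tau (15 uM unlabeled plus 0.24 uM Alexa 594-labeled, final) in 100 mM sodium acetate pH 7 was mixed with compound and 20 uM heparin and incubated 6 hr at 37 C.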
* hit, by the source's call; u = inconclusive; x = not tested or not shown; [ ] = another dose, or the depositor's remark. Rows were chosen to be rich in hits. Some 5.1% of all compounds tested hit in one or more screens of this group. Unless noted, calls come from the whole dose curve; as a rule, active = well fitted curve in the direction sought with a large enough effect; inconclusive = small, poorly fitted or top-dose-only effect, or another doubt; inactive = no such curve, though single readings can be large; an effect the other way counts as inactive or inconclusive. Unless noted, % is set by controls: 0 for no effect and ±100 for the full control effect.

SMILES | PNC assembly inh | Tau fibril ThT | NPSR antagonist | KDM4E inh | Tau fibril FP | Tau fluor counter
Cc1ccccc1C(=O)N1CCC(N2CCN(Cc3ccc(F)cc3)C(=O)C2=O)CC1 | x | -2.3% | x | x | -1.3% | -5.8%
CCCCn1c(/N=C/c2c[nH]c3ccccc23)nc2ccccc21 | 5.3 | -3.9% | -8.6%[46.1 µM] | 0.3% | u | 22.4µM*[quencher]
COc1ccc(C2C(=O)N(C3CCCCC3)CC(=O)N2CCC2=CCCCC2)cc1 (stereo unspecified) | x | -4.5% | x | x | -14.2% | -7.0%
Cc1cc(C)c(NC(=O)Cn2c(=O)n(Cc3ccco3)c(=O)c3ccc(C(=O)NC4CCCC4)cc32)c(C)c1 | x | 4.9% | x | x | -11.1% | -0.3%
Cc1cccc(NC2=C/C(=N/S(=O)(=O)c3cccs3)c3ccccc3C2=O)c1 | -97.0* | 15.3% | 5.01µM* | 3.3% | 4.5% | -3.5%
Cc1ccc(C)c(N2CCN(C(=O)c3cc(S(=O)(=O)N4CCC(C)CC4)cn3C)CC2)c1 | x | -9.3% | x | x | 1.0% | -12.7%
O=C(COc1ccccc1Cl)Nc1ccc(CN2CCCCC2)cc1 | x | -0.3% | 1.0% | -1.8% | 0.7% | -3.0%
NC(=O)c1cc(-c2ccccc2)sc1NC(=O)CN1CCCCC1 | -26.0 | -12.7% | u | u | u | 17.8µM*[quencher]
COc1ccc(Cl)cc1NC(=O)c1c(NCc2sccc2C)sc2c1CCCC2 | x | 3.98µM* | x | x | u | u
CC(NC(=O)Cn1cnc([N+](=O)[O-])n1)c1ccccc1 (stereo unspecified) | 22.3 | -2.5% | -6.6%[46.1 µM] | 0.1% | -2.7% | 0.2%
CCOC(=O)C1=C(O)/C(=C/c2ccc(-c3ccccc3C(=O)O)o2)SC1=Nc1ccc(OC)cc1 | 9.3 | 15.8µM* | -6.1%[46.1 µM] | -14.5% | 5.2% | -6.7%
Cc1cccc(NC(=O)Cn2c(=O)n(CCc3c[nH]c4ccccc34)c(=O)c3cccnc32)c1 | 7.8 | -12.6% | -11.0% | 1.3% | -7.2% | 11.2µM*[quencher]
NNc1nc(-c2ccccc2)cc(-c2ccccc2O)n1 | -106.0* | u | u | -25.9% | 5.0% | u
Cc1ccc(S(=O)(=O)c2ccccc2)cc1S | x | 28.2µM* | 9.3% | 4.1% | u | -16.8%
Cc1ccc(C(=O)c2oc3ccccc3c2NC(=O)c2nc(S(C)(=O)=O)ncc2Cl)cc1F | x | u | x | x | -4.2% | u
Cc1cccc(NS(=O)(=O)c2ccc3c(c2)[C@H]2C=CC[C@H]2[C@@H](c2ccc(F)cc2)N3)c1 | x | u | x | x | -7.9% | 5.62µM*[quencher]
[O-][N+]1=c2ccc(Nc3ccccc3)cc2=NC12CCCCC2 | 1.0 | 7.08µM* | 10µM* | u | u | u
Cc1cccc(NC(=O)CN2C(=O)N/C(=C/c3cc(C)n(C(C)C)c3C)C2=O)c1 | 30.9 | u | -2.0%[46.1 µM] | u | -0.6% | u
Cc1ccc(-c2nc3c(C)cccn3c2Nc2ccccc2C)s1 | x | u | x | x | 1.8% | u
CN(C)CCCN(C(=O)c1ccc2c(c1)OCCO2)c1nc2ccccc2s1 | x | -5.4% | x | x | 1.0% | -1.3%
CCCCOc1ccc(/C=C/C(=O)Nc2ccc([N+](=O)[O-])cc2C)cc1 | u | -12.4% | 16.6% | u | 4.0% | -6.9%
CC(C)c1ccc(NC(=O)c2cc(S(=O)(=O)N(C)C3CCCCC3)ccc2F)cc1 | x | 8.9% | x | x | -7.3% | -12.0%
Cc1ccc(CNC(=O)CCCn2c(=O)c3ccccc3n(CC(=O)C(C)(C)C)c2=O)cc1 | x | -4.4% | x | x | -5.6% | -13.0%
CCOC(=O)c1c(NC(=O)CCCOc2ccc(Cl)cc2)sc2c1CCC2 | x | -11.4% | x | x | -1.1% | -6.7%
Cc1cc(C)cc(N2C(=O)CSC23C(=O)N(CC(=O)Nc2ccc(F)cc2F)c2ccccc23)c1 (stereo unspecified) | x | -6.4% | x | x | -14.6% | u
SMILES | PNC assembly inh | Tau fibril ThT | NPSR antagonist | KDM4E inh | Tau fibril FP | Tau fluor counter
Nc1ccccc1N=c1ssnc1Cl | x | 22.4µM* | -0.3% | u | u | -29.5%
COc1ccc(CC(=O)c2ccc(OC)c(OC)c2)cc1 | -12.7 | 0.5% | 19.6% | -9.4% | 1.8% | -11.8%
NS(=O)(=O)c1ccc(CCNC(=O)c2cccnc2)cc1 | -100.0* | -3.7% | 15.6%[46.1 µM] | 2.7% | 8.0% | 6.8%
CC(C)c1ccc(C(=O)CSc2ncn[nH]2)cc1 | -15.1 | -23.9% | -8.0%[46.1 µM] | 25.1µM* | -10.1% | -8.7%
COc1cc(NC(=O)CCc2c(C)n(C)c3cc(-c4ccccc4C)nn3c2=O)cc(OC)c1OC | x | -8.7% | x | x | -3.8% | -18.8%
CCc1ccc(OCC(=O)N(C)C2CCS(=O)(=O)C2)cc1 (stereo unspecified) | 3.3 | -1.1% | -12.2%[46.1 µM] | -27.0% | 3.3% | -0.7%
O=C(CS)Nc1ccc2ccccc2c1 | x | 25.1µM* | -18.4%[7.67 µM] | 1.5% | u | u
COc1ccc2nc(NC(=O)c3nc(SC(C)C)ncc3Cl)sc2c1 | x | -10.0% | x | x | -7.8% | -9.6%
COc1cc(C2=NOC(C(=O)NCc3ccc(F)cc3)C2)cc(OC)c1OC (stereo unspecified) | -121.0* | -4.0% | u | -1.1% | -6.6% | -6.1%
COc1ccc(-c2cc(-c3ccccc3)nc(-c3ccc4c(c3)NC(=O)CO4)c2)cc1 | u | -3.4% | -3.0%[46.1 µM] | u | u | u
CC(=O)OCCNc1cc(SCc2ccco2)c2nonc2c1[N+](=O)[O-] | 13.5 | 7.08µM* | -20.4% | u | u | 7.94µM*[quencher]
CCCCC1(CCCC)NC(=S)N(Nc2ccc(C)cc2)C1=O | -90.0* | -9.1% | -8.6%[46.1 µM] | 4.4% | -7.8% | -13.3%
O=C(CN(c1ccccc1)S(=O)(=O)c1ccccc1)N1CCN(Cc2ccc3c(c2)OCO3)CC1 | -87.8* | -4.3% | -12.6%[46.1 µM] | 2.9% | 1.4% | -2.0%
Cc1ccc(NC2=CC(=O)C(=O)c3ccccc32)cc1 | 10.7 | 25.1µM* | -12.1%[46.1 µM] | 14.1µM* | u | u
CCc1nn(CC(=O)NCCCc2ccccc2)c(=O)c2cc3ccccc3n12 | x | 4.6% | x | x | -10.9% | -5.6%
CCOC(=O)c1cc(S(=O)(=O)N2CCN(c3ccc(OC)cc3)CC2)[nH]n1 | x | 1.3% | x | x | 2.4% | -8.7%
O=C(Oc1cccc2c(O)cccc12)c1ccccc1 | 7.6 | u | u | -6.4% | 10.9% | 12.6µM*[quencher]
FC(F)(F)c1cccc(NC(=S)NCC2COc3ccccc3O2)c1 (stereo unspecified) | -18.0 | -11.7% | -14.6% | -0.7% | 25.1µM* | u
